Several values for one entry are separate records, joined by “and”; a condition that tells them apart may be missing. Equal entries are not always repeated. Inconclusive results are not listed. The source holds several records for some structures; these can differ, active in one and inactive in another. Activity calls are given as the source filed them. The call rests on the fitted dose curve. Residues, ends and D or L forms follow the SMILES beside them.
How the values were obtained:
[1] = target: Acetylcholinesterase (Homo sapiens) (UniProt P22303); assay: Acetylcholinesterase (AChE) small molecule antagonists: colormetric cell-based qHTS assay (AID 1347395); further: nearly all actives have a fitted effect of over 30% in size; further: potency means the concentration at half of the fitted maximal effect
Procedure, shortened: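 In this cell-based qHTS, attached SH-SY5Y cells were treated with test chemicals for 30 min, after which acetylthiocholine hydrolysis was followed by DTNB colour development over 90 min at 37 C.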

[2] = target: Acetylcholinesterase (Homo sapiens) (UniProt P22303); assay: Acetylcholinesterase (AChE) small molecule antagonists: enzyme-based qHTS assay (AID 1347397); conditions: Potency: AChE enzyme activity inhibition; outcome: AChE enzyme activity inhibition; further: nearly all actives have a fitted effect of over 55% in size; further: potency means the concentration at half of the fitted maximal effect
Procedure, shortened: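 Compound or DMSO vehicle was pin-transferred onto recombinant human AChE (50 mU/mL as dispensed) and left 30 min at room temperature. Acetylthiocholine with DTNB then started the reaction, read colorimetrically 10 min later.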

[3] = target: Acetylcholinesterase (Homo sapiens) (UniProt P22303); assay: Acetylcholinesterase (AChE) small molecule antagonists: fluorescence cell-based qHTS assay (AID 1347398); conditions: Potency: AChE activity; outcome: AChE activity; further: nearly all actives have a fitted effect of over 50% in size; further: potency means the concentration at half of the fitted maximal effect
Procedure, shortened: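 Using neuroblastoma SH-SY5Y cells as the enzyme source, test chemicals are preincubated 30 min at 37 C; AChE-driven acetylthiocholine cleavage is then quantified by thiocholine-dependent Thiolite Green fluorescence after 40 min at room temperature.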

[4] = target: Acetylcholinesterase (Homo sapiens) (UniProt P22303); assay: Acetylcholinesterase (AChE) small molecule antagonists: enzyme-based qHTS assay with human liver microsomes (AID 1347399); conditions: Potency: qHTS inhibition; outcome: qHTS inhibition; further: nearly all actives have a fitted effect of over 60% in size
Procedure, shortened: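 Recombinant human AChE (50 mU/mL in the enzyme mix) and human liver microsomes (0.25 mg/mL final) were preincubated with compound and NADPH (0.25 mg/mL final) for 30 min at 37 C. Acetylthiocholine/DTNB was then added; thiocholine was read colorimetrically after 10 min at room temperature.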

Measured: Potency

Acetylcholinesterase (Homo sapiens), sequence (P22303 whole entry, looked up): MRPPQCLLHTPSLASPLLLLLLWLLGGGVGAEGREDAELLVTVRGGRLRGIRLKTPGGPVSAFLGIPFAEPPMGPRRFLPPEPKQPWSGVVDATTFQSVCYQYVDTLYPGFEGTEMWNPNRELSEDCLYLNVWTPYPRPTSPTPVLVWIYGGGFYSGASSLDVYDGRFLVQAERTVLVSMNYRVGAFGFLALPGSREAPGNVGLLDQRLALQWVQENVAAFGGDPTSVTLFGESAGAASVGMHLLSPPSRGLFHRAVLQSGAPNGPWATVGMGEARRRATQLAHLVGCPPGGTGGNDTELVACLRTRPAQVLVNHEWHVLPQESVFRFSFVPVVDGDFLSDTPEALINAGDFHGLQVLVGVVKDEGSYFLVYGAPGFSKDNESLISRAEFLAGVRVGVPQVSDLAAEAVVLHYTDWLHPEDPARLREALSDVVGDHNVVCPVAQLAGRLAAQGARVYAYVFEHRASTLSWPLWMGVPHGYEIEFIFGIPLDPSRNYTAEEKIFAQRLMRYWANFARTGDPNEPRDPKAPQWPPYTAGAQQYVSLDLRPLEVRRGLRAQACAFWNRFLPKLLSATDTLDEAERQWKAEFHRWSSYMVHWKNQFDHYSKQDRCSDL

COC(=O)[C@H]1[C@H]2C[C@@H]3c4[nH]c5cc(OC)ccc5c4CCN3C[C@H]2C[C@@H](OC(=O)/C=C/c2ccc(O)c(OC)c2)[C@@H]1OC
inactive: [1] | [2] | [3] | [4]

CC(CNC1CCCCC1)OC(=O)c1ccccc1 (centres undefined)
inactive: [1] | [2] | [3] | [4]

Nc1c(S(=O)(=O)O)cc(Br)c2c1C(=O)c1ccccc1C2=O
inactive: [1] | [2] | [3] | [4]

CCOc1nc2cccc(C(=O)O)c2n1Cc1ccc(-c2ccccc2-c2nn[nH]n2)cc1
inactive: [1] | [2] | [3] | [4]

CCC(=O)O[C@]1(C(=O)SCF)[C@H](C)C[C@H]2[C@@H]3C[C@H](F)C4=CC(=O)C=C[C@]4(C)[C@@]3(F)[C@@H](O)C[C@@]21C
inactive: [1] | [2] | [3] | [4]

NC(=S)NC(N)=S
inactive: [1] | [2] | [3] | [4]

O=c1[nH]cc(F)c(=O)[nH]1
20.8 µM (active) and inactive: [1]
inactive: [2] | [3] | [4]

O=C(CS)Nc1ccccc1
inactive: [1] | [2] | [3] | [4]

CC(C)C1=CC2=CC[C@@H]3[C@](C)(CCC[C@@]3(C)C(=O)O)[C@H]2CC1
inactive: [1] | [2] | [3] | [4]

C1CN(CCOCCN2CCOCC2)CCO1
inactive: [1] | [2] | [3] | [4]

CC(C)(C#N)c1cc(Cn2cncn2)cc(C(C)(C)C#N)c1
inactive: [1] | [2] | [3] | [4]

O=C(c1ccccc1)c1cc(Cl)ccc1O
inactive: [1] | [2] | [3] | [4]

C/C(=C(/OCCOc1ccc(Cl)cc1)c1ccc(Cl)cc1Cl)n1ccnc1
inactive: [1] | [2] | [3] | [4]

CCOC(=O)C1=C(C)NC(C)=C(C(=O)OCC)C1c1ccccc1/C=C/C(=O)OC(C)(C)C
inactive: [1] | [2] | [3] | [4]

COC(=O)CC(=O)OC
inactive: [1] | [2] | [3] | [4]

CC(=O)c1ccc(OCC(=O)N2CCCCC2)cc1
inactive: [1] | [2] | [3] | [4]

CC(C)(C)NCCO
inactive: [1] | [2] | [3] | [4]

N=c1nc(N2CCCCC2)cc(N)n1O
inactive: [1] | [2] | [3] | [4]

O=C(O)C(S)C(S)C(=O)O (centres undefined)
inactive: [1] | [2] | [3] | [4]

C=CC/C=C/C
inactive: [1] | [2] | [3] | [4]

CC(=O)OCC(COC(C)=O)OC(C)=O
inactive: [1] | [2] | [4]
31.3 µM (active) and inactive: [3]

Cc1ncc([N+](=O)[O-])n1C
inactive: [1] | [2] | [3] | [4]

COC(=O)CCCCC(=O)OC
inactive: [1] | [2] | [3] | [4]

Cc1c(C)c2c(c(C)c1OC(=O)c1cccnc1)CC[C@@](C)(CCC[C@H](C)CCC[C@H](C)CCCC(C)C)O2
inactive: [1] | [2] | [3] | [4]

O=C(OCCCCCCOC(=O)c1ccccc1)c1ccccc1
inactive: [1] | [2] | [3] | [4]

COC(=O)[C@H](Cc1ccccc1)NC(=O)[C@@H](N)CC(=O)O (H-Asp-Phe-OMe)
inactive: [1] | [2] | [3] | [4]

O=C=Nc1ccc(Cc2ccc(N=C=O)cc2)cc1
inactive: [1] | [2] | [3] | [4]

CN(C)CCc1c[nH]c2ccc(C[C@H]3COC(=O)N3)cc12
inactive: [1] | [2] | [3] | [4]

Clc1cccc(-c2cc(Cl)cc(Cl)c2)c1
inactive: [1] | [2] | [3] | [4]

CC1(C)[C@@H]2CC[C@@]1(C)C(=O)C2
inactive: [1] | [2] | [3] | [4]

CN1CCCC1=O
inactive: [1] | [2] | [3] | [4]

NC(=O)c1ccccc1N
inactive: [1] | [2] | [3] | [4]

Cc1ccc(C)c(OCCCC(C)(C)C(=O)O)c1
inactive: [1] | [2] | [3] | [4]

CCCCCCC(O)CCOC(C)=O (centres undefined)
inactive: [1] | [2] | [3] | [4]

C=C[Si](OC(C)=O)(OC(C)=O)OC(C)=O
inactive: [1] | [2] | [3] | [4]

CCCCN=C(N)N=C(N)N
inactive: [1] | [2] | [3] | [4]

C[C@H]1C[C@H]2[C@@H]3CCC4=CC(=O)C=C[C@]4(C)[C@@]3(F)[C@@H](O)C[C@]2(C)[C@@]1(O)C(=O)CO
inactive: [1] | [2] | [3] | [4]

CC(=O)CC/C=C(\C)CC/C=C(\C)CC/C=C(\C)CCC=C(C)C
inactive: [1] | [2] | [3] | [4]

CCCCCCCCCCCCOC(=O)c1cc(O)c(O)c(O)c1
active: [2] 35.4 µM and 39.9 µM
inactive: [1] | [3] | [4]

Cc1cccc2ccccc12
inactive: [1] | [2] | [3] | [4]

CC(C)=CCC/C(C)=C/CC/C(C)=C/CO
inactive: [1] | [2] | [3] | [4]

C=C(C)C(=O)OCCCCCCOC(=O)C(=C)C
inactive: [1] | [2] | [3] | [4]

O=[N+]([O-])c1nccn1CO[C@@H](CO)[C@H](O)CO
inactive: [1] | [2] | [3] | [4]

C=C(C)C1CC=C(C)C(=O)C1 (centres undefined)
inactive: [1] | [2] | [3] | [4]

CCCC(=O)c1ccccc1
inactive: [1] | [2] | [3] | [4]

CC(C)CC(=O)CC(C)C
inactive: [1] | [2] | [3] | [4]

CCNC(=O)/C=C/c1cccc(Br)c1
inactive: [1] | [2] | [3] | [4]

CC=C(Cl)Cl
inactive: [1] | [2] | [3] | [4]

CC(C)(C)C(=O)CC(=O)C(C)(C)C
inactive: [1] | [2] | [3] | [4]

C=C(C)C(=O)OCCNC(C)(C)C
inactive: [1] | [2] | [3] | [4]

C=CC(=O)NCOCCCC
inactive: [1] | [2] | [3] | [4]

CC(=O)c1ccc2ccc3ccccc3c2c1
inactive: [1] | [2] | [3] | [4]

Cc1cccc2c1ccc1ccccc12
inactive: [1] | [2] | [3] | [4]

CCC=O
inactive: [1] | [2] | [3] | [4]

CCCc1nc(C)c2c(=O)[nH]c(-c3cc(S(=O)(=O)N4CCN(CC)CC4)ccc3OCC)nn12
inactive: [1] | [2] | [3] | [4]

CN(C)[C@@H]1C(=O)C(C(=O)NCN2CCCC2)=C(O)[C@@]2(O)C(=O)C3=C(O)c4c(O)cccc4[C@@](C)(O)C3C[C@@H]12 (some centres undefined)
inactive: [1] | [2] | [3] | [4]
